BAZ2B block: qHTS Assay for Inhibitors of BAZ2B | Bromodomain adjacent to zinc finger domain protein 2B (Homo sapiens), Q9UIF8 | AlphaScreen BAZ2B-H3K14Ac peptide displacement | Potency, µM (doses to about 114 µM), for the others: top-dose activity change, negative = inhibition, actives largely listed as inhibitors | 4.4% of 360,000 active; also: % is scaled to controls: 0 for no effect and ±100 for the full control effect; nearly all actives have a fitted effect of over 60% in size
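Inhibition is scored as reduced AlphaScreen emission. The BAZ2B/b-H3(5-23)K14Ac complex (50 nM each) in PBS pH 7.4, 0.01% Tween-20 meets compound (up to 110 uM) for 30 min at RT before bead addition.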
JMJD2A Tudor inh: qHTS Assay for Inhibitors of JMJD2A-Tudor Domain; AlphaScreen JMJD2A-Tudor / H3K4me3 peptide binding; 4.4% of 390,000 active; Lysine-specific demethylase 4A (Homo sapiens), O75164; Potency, µM (doses to about 114 µM), for inactives: at the top dose activity change, negative = inhibition, actives largely listed as inhibitors; also: % is scaled to controls: 0 for no effect and ±100 for the full control effect; nearly all actives have a fitted effect of over 50% in size
PLK1 PBD inh: qHTS for Inhibitors of PLK1-PDB (polo-like kinase 1 - polo-box domain): Primary Screen | Plk1 PBD binding of FITC phosphopeptide, fluorescence polarization | 2.8% of 360,000 active | Potency, µM, without a hit: max response, negative = inhibition, usual class: inhibitors | Serine/threonine-protein kinase PLK1 (Homo sapiens), P53350 | AID 720504, 2013; also: series mostly up to about 57 µM; % is scaled to controls: 0 for no effect and ±100 for the full control effect; nearly all actives have a fitted effect of over 65% in size
G9a inh: qHTS Assay for Inhibitors of Histone Lysine Methyltransferase G9a. Histone-lysine N-methyltransferase EHMT2 (Homo sapiens), Q96KQ7. G9a H3K9 monomethylation, AlphaScreen, 2 h. Potency, µM (doses to about 102 µM), for the others: at the top dose activity, negative = inhibition, hits mostly inhibitors. 8.8% of 350,000 active. AID 504332, 2011; also: % is scaled to controls: 0 for no effect and ±100 for the full control effect; nearly all actives have a fitted effect of over 75% in size
Target sequence (Q96KQ7 913-1193 limits assumed): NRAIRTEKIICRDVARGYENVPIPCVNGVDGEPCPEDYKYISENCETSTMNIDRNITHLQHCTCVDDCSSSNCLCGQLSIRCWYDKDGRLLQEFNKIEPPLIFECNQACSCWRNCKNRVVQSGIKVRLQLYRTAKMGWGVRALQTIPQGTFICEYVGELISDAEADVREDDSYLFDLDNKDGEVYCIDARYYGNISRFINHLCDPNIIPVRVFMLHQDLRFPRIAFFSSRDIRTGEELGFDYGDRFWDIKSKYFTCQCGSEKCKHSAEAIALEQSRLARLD
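Methyltransferase reactions run at room temperature for 2 h (20 nM enzyme, 500 nM biotin-H3K9 peptide, 20 uM SAM) after a 15 min compound preincubation; product detected by AlphaScreen beads and anti-H3K9me1 antibody.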
HP1b binding inh: HTS for Inhibitors of HP1-beta Chromodomain Interactions with Methylated Histone Tails | 0.56% of 390,000 active | Chromobox protein homolog 1 (Homo sapiens), P83916 | AlphaScreen HP1-beta / biotin-H3K9me3 peptide binding | Potency, µM (highest dose often 114 µM), without a hit: top-dose activity change, negative = inhibition, actives largely listed as inhibitors; also: nearly all actives have a fitted effect of over 70% in size
Target sequence (P83916 whole entry, looked up): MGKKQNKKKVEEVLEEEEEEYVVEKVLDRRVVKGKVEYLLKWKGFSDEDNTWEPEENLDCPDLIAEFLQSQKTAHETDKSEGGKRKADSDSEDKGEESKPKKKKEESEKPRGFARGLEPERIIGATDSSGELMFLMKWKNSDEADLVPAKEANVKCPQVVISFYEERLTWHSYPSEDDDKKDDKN
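HP1-beta protein (50 nM final) preincubated 30 min at room temperature with biotinylated H3(1-18)K9me3 peptide (50 nM) in PBS pH 7.4, 0.01% Tween-20, then compound added for 30 min. AlphaScreen streptavidin donor/nickel chelate acceptor beads (10 ug/mL final), 30 min dark, luminescence read.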
VDR inhibitor: Inhibitors of the vitamin D receptor (VDR): qHTS; VDR-SRC2-3 peptide fluorescence polarization, 2 h; Potency, µM, for the others: max response, negative = inhibition, actives largely listed as inhibitors; 0.93% of 400,000 active; also: % is scaled to controls: 0 for no effect and ±100 for the full control effect
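Fluorescence polarization assay measuring small-molecule disruption of VDR binding to the coregulator peptide SRC2-3. Compounds were pin-transferred (23 nl) into the reagent mix and incubated 2 h at room temperature before reading.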
Active calls of the source: *; ? = inconclusive; · = not tested or not shown; [ ] = another dose, or the depositor's remark. Hits are enriched below; roughly 11% of the tested compounds scored in any of these assays. Calls follow the shape of the dose curve; as a rule, active = well fitted curve in the direction sought with a large enough effect; inconclusive = small, poorly fitted or top-dose-only effect, or another doubt; inactive = no such curve, though single readings can be large; an effect the other way counts as inactive or inconclusive. Potency is read from the fitted curve at half-maximal effect.

SMILES	BAZ2B block	JMJD2A Tudor inh	PLK1 PBD inh	G9a inh	HP1b binding inh	VDR inhibitor
CC(C)Oc1cccc(C(=O)Nc2ncn[nH]2)c1	50.1µM*	-19.9%	-14.3%	·	54.3%	-0.2%
O=[S+]([O-])(c1ccc2c(c1)OCCO2)N1CCN([S+](=O)([O-])c2c(F)cc(Br)cc2F)CC1	·	-9.6%	·	·	·	·
COc1ccccc1CNC(=O)N/C=C/c1ccc(Cl)cc1	-13.2%	-35.1%	?	31.6µM*	-15.4%	5.3%
Cc1noc(C)c1S(=O)(=O)Nc1ccccc1Oc1ccccc1	13.4%	-4.8%	-6.6%	·	27.4%	-4.3%
Cc1ccc(Sc2cc(NCCCO)c([N+](=O)[O-])c3nonc23)cc1	-25.1%	-11.8%[11.4 µM]	23.8µM*	50.1µM*	-5.4%	?
CSc1cc2c(s1)c1cnn(Cc3cccc(O)c3)c(=O)c1n2C	·	-30.6%	·	·	·	·
COc1cccc(-c2cnc(NCc3cc(Cl)ccc3O)n2C)c1	39.8µM*	4.47µM*	-5.3%	8.91µM*	?	-5.1%
COc1ccc(-c2nc3cc(C)c(Br)c(C)n3c2Cc2ccccc2)cc1OC	·	·	1.1%	·	·	·
CSc1sc(-c2n[nH]c(=S)n2C)c2c1C=CCC2	?	?	?	·	11.9%	-4.4%
O=C(COc1ccc2ccccc2c1)NCCNC(=O)COc1ccc2ccccc2c1	?	-12.7%	-1.2%	?	8.4%	6.2%
CC(=O)c1cccc(NC(=O)C2CCCN(C(=O)c3cnn(-c4ccccc4)c3-n3cccc3)C2)c1 (stereo unspecified)	-31.4%	-16.1%	·	1.0%[59 µM]	33.2%	15.8%
CCCCn1c(N)c(N(CCC(C)C)C(=O)C2=NN(c3cc(C)ccc3C)C(=O)CC2)c(=O)[nH]c1=O	12.5%	-0.7%	-10.9%	39.8µM*	55.3%	-21.7%
COc1ccccc1N1CCN(CC(O)COc2ccc(C)cc2C(C)(C)C)CC1 (stereo unspecified)	31.6µM*	?	·	14.1µM*	?	5.1%
CCOc1ccc(NC(=O)c2c(NCc3cccs3)sc3c2CCC(C)C3)cc1 (stereo unspecified)	-37.7%	?	·	?	25.7%	1.9%
O=C(Nc1ccc2oc(-c3ccccc3Cl)nc2c1)c1ncn[nH]1	50.1µM*	28.2µM*	-3.1%	?	10.3%	-9.9%
Fc1ccc(Nc2nc(NCc3ccco3)c3ccccc3n2)cc1	?	50.1µM*	-10.9%	·	-15.3%	5.8%
COCCN1CCn2c(nc3cc(Nc4nnc(C)c5ccccc45)ccc32)C1	?	89.1µM*	-8.7%	?	33.7%	-24.2%
CC(C)CCn1c(=O)c2sccc2n2c(CCCC(=O)NC(C)c3ccccc3)nnc12 (stereo unspecified)	-10.1%	-5.9%	·	1.0%[59 µM]	34.7%	-1.9%
COc1ccc(NC(=O)CCCS(=O)(=O)c2nc(-c3ccc(OC)c(OC)c3)cc(C(F)(F)F)n2)cc1OC	-4.0%	-14.3%	·	15.8µM*	36.5%	79.4µM*
CCOc1ncccc1C(=O)Nc1c(C)n(C)n(-c2ccccc2)c1=O	5.8%	-0.3%	-2.3%	11.9%	32.5%	6.5%
COc1ccc(C(C#N)c2ccc(=O)[nH]n2)cc1 (stereo unspecified)	-12.9%	1.0%	-3.1%	?	28.1%	-17.6%
NC(=O)CC(NC(=O)Cc1cccc2ccccc12)c1ccc(NCCCN2CCCC2=O)c([N+](=O)[O-])c1 (stereo unspecified)	-34.3%	-29.3%	-21.5%	70.8µM*	28.6%	-1.9%
OC[C@@H]1CN(Cc2ccc(-c3ccccc3)cc2)C[C@H](n2cnc3c(N4CCOCC4)ncnc32)O1	·	·	8.4%	·	·	·
COc1ccc(OC)c(NC(=O)CSc2nc3[nH]c(=O)[nH]c(=O)c3s2)c1	·	-16.2%	-9.1%	·	19.1%[57 µM]	15.3%
NS(=O)(=O)c1ccc(CCNC(=O)Cc2ccc(S(=O)(=O)N3CCCC3)s2)cc1	56.2µM*	?	-7.8%	-32.9%[59 µM]	?	3.0%
SMILES	BAZ2B block	JMJD2A Tudor inh	PLK1 PBD inh	G9a inh	HP1b binding inh	VDR inhibitor
Cn1sc(NC(=O)c2cccc(Cl)c2)nc1=O	-3.7%	-14.6%	-0.2%	·	39.2%	16.4%
N#CC1=C(N)OC2=C(C(=O)CC(c3ccco3)C2)C1c1ccc(OCc2c(F)cccc2Cl)cc1 (stereo unspecified)	70.8µM*	?	-6.1%	-7.6%[0.501 µM]	-14.9%	10.2%
COc1ccccc1N1CCN(C2CCN(C(=O)c3cccc(F)c3)CC2)CC1	50.1µM*	28.2µM*	-6.8%	8.91µM*	?	-5.7%
Cc1ccccc1N=C1NC(=O)CC(c2ccccc2)S1 (stereo unspecified)	-5.9%	-15.8%[11.4 µM]	?	-9.1%[59 µM]	-11.9%	-4.6%
COc1cc2nc(N(CCCN(C)C)C(=O)c3ccc(S(=O)(=O)N4CCc5ccccc54)cc3)sc2cc1OC	?	50.1µM*	-20.2%	11.2µM*	?	2.0%
CNC(=S)N/N=C/c1ccc(-c2ccc(C(=O)O)cc2)o1	?	-3.7%[11.4 µM]	?	·	?	-17.1%
COc1ccccc1NC(=O)c1cc(C)nc2ccccc12	-11.5%	-15.9%	-5.0%	9.0%	15.4%	2.6%
Cc1ccc(/C=C/C(=O)OCn2nnc3ccccc3c2=O)o1	-33.9%	-3.4%	-1.1%	?	15.3%	14.4%
FC(F)(F)c1ccccc1/C=N/N1CCN(Cc2ccccc2)CC1	39.8µM*	44.7µM*	1.4%	7.08µM*	-23.0%	-4.1%
CNC(=O)COC(=O)c1cc(-c2ccco2)nc2ccccc12	50.1µM*	20µM*	23.8µM*	10µM*	44.7µM*	?
COc1ccc(-n2c(COc3ccc(Cl)cc3Cl)n[nH]c2=S)cc1	·	·	-4.7%	·	·	·
O=C(CCN1C(=O)/C(=C/c2ccc(Cl)cc2)SC1=S)Nc1ccc(C(=O)O)cc1	-15.6%	?	29.9µM*	?	70.8µM*	-0.3%
COc1ccc(-c2nc3c(c(SCC(=O)N4CCOCC4)n2)Cc2c(CO)cnc(C)c2O3)cc1	12.1%	-35.4%	-17.1%	87.8%[59 µM]	10.0%	-8.0%
COC(=O)[C@@]1(Cc2ccc(F)cc2)[C@H]2c3cc(C(=O)N(C)C)n(Cc4nc5ccccc5[nH]4)c3C[C@H]2CN1C(=O)c1ccccc1	?	?	-0.1%	50.1µM*	-2.2%	3.1%
CCC(C(=O)Nc1cc(OC)ccc1OC)n1nc(-c2ccccc2)c2c(c1=O)CCCC2 (stereo unspecified)	?	?	·	?	3.2%	1.4%
COc1ccc(CN(C)CC(=O)NC(C)c2ccccc2)c(OC)c1 (stereo unspecified)	56.2µM*	1.78µM*	-3.5%	?	?	1.3%
O=C(CN(C1CCCCC1)S(=O)(=O)c1ccc(F)cc1)NCC1CCCO1 (stereo unspecified)	·	25.1µM*	29.9µM*	·	?	?
C=CCN1C(=O)C(CC(=O)O)SC1=Nc1ccc(N=Nc2ccccc2)cc1 (stereo unspecified)	39.8µM*	?	-18.7%	39.8µM*	-17.5%	-13.0%

From PubChem BioAssay
